Source: PubChem BioAssay (NCI)
The panel holds about 83,000 compounds, 20% with a hit somewhere; the sample as a whole holds those more often.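 Testing used 96-well plates and a 48-hour single-concentration exposure. Example: -40 means 40% of the starting cells died.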 Unmarked numbers belong to inactive results. Active and inactive are the calls of the source. The calls were made as follows: active = growth percent below 10; inactive = the rest.

What follows are molecules tested on HL-60(TB) leukemia (assay: NCI-60 one-dose screen, 48 h (100 = growth as untreated, 0 = no growth, -100 = all killed)). Conditions: 10 µM unless noted.

| SMILES | growth |
| --- | --- |
| COc1ccc([C@@H]2c3[nH]c4ccccc4c3C[C@H]3C(=O)N(C4CCN(CC5CCCCC5)CC4)CC(=O)N23)c(OC)c1 | 47.7% |
| O=C1c2c(c3c4cc(Br)ccc4[nH]c3c3ccc4ccccc4c23)C(=O)N1CCO | 96.7% |
| COc1ccc(Oc2ccc(/C=N/NC(=O)CSc3nc4ccccc4c(=O)n3-c3ccc(Cl)cc3)cc2)cc1 | 104% |
| O=C(O)CNS(=O)(=O)c1ccc(Oc2ccc(S(=O)(=O)NCC(=O)O)cc2)cc1 | 91% |
| O=C(CSc1nc2ccccc2c(=O)n1-c1ccc(S(=O)(=O)Nc2ccc(Cl)nn2)cc1)Nc1ccc(S(=O)(=O)Nc2ccc(Cl)nn2)cc1 | 96.4% |
| CCOC(=O)c1c(NCC(=O)Nc2ccc(Br)cc2)sc2c1CCCC2 | 28.9% |
| CN1CCN(c2ccc(Nc3nc(NCCNC(=O)c4ccc(F)cc4)c4sccc4n3)cc2)CC1 | 34.3% |
| O=C(CCCCCCN1CC(=O)N2[C@@H](c3ccccc3Br)c3[nH]c4ccccc4c3C[C@H]2C1=O)NO | 5.1% (active) |
| COc1cc(OC)c(C2C(Cl)C(=O)N2Nc2ncnc3ccccc23)cc1OC (centres undefined) | 108% |
| COc1ccc(/C=C(\C#N)C(=O)N2c3ccccc3Sc3ccc(SC)cc32)cc1F | 93.5% |
| C=CCSc1ccc2c(c1)C(N1CCNCC1)=Nc1ccccc1O2 | 25.6% [8.25 µM] |
| COc1ccc([C@@H]2C(=O)N(c3cc(OC)c(OC)c(OC)c3)[C@H]2c2ccc(OC)c(O)c2)cc1 | 2.64% (active) |
| Cc1ccc(NC(=O)c2ccc(CN3CCOCC3)c(C(F)(F)F)c2)cc1Oc1ccc(-c2[nH]nc3ncnc(N)c23)cc1 | 80.9% |
| COc1ccc(NC(=O)CSc2nnc(-c3ccc4nc(-c5ccc(OC)c(OC)c5)[nH]c4c3)o2)cc1OC | 111% |
| Cc1cc2nc(C(Cl)Cl)nc(-c3cccs3)n2n1 | -25.4% (active) |
| CN1CCN(CC#CCn2c3c(c4ccccc42)C[C@]2(C)[C@H]4CC=C5[C@@H]6CC(C)(C)CC[C@]6(C(=O)N6CCOCC6)CC[C@@]5(C)[C@]4(C)CC[C@H]2C3(C)C)CC1 | 16.2% |
| COc1ccc(C2CC(c3ccc(Nc4nc(NCCO)nc(N5CCOCC5)n4)cc3)=Nc3c(N)nc(N)nc3N2)cc1 (centres undefined) | 90.9% |
| C=C1CC[C@H]2[C@@](C)(CCC3OC(c4ccc(OCc5cn(C6CC(OC(C)=O)C(OC(C)=O)C(COC(C)=O)O6)nn5)cc4)OC[C@]32C)[C@@H]1/C=C/C1=CCOC1=O (some centres undefined) | 56.2% |
| NS(=O)(=O)c1ccc(Nc2nc(N/N=C/c3c[nH]c4ccccc34)nc(Nc3ccccc3)n2)cc1 | 34.4% |
| CC[C@]12C=CCN3CC[C@@]4(c5cc(NC(=O)COc6cc(O)c7c(=O)cc(-c8ccccc8)oc7c6)c(OC)cc5N(C)[C@H]4[C@@](O)(C(=O)OC)[C@@H]1OC(C)=O)[C@@H]32 | -44.9% (active) |

| SMILES | growth |
| --- | --- |
| O=C(NNc1nc2cc(F)c(F)cc2n2cccc12)c1ncccn1 | 2.19% (active) |
| O=C1/C(=C/C=C/c2ccco2)SC(=S)N1c1ccccc1 | 51.8% |
| CCc1cccc2c3c(sc12)C(c1ccc(Cl)cc1)C(C#N)=C(/N=C/c1ccc(Cl)cc1)O3 (centres undefined) | -6.78% (active) |
| Cc1ccc(S(=O)(=O)N(CC[C@@H]2C[C@H]2c2cc3ccccc3o2)S(=O)(=O)c2ccc(C)cc2)cc1 | 64.6% |
| C[C@H]1[C@H](C)CC[C@]2(COC(=O)c3cccnc3)CC[C@]3(C)C(=CC[C@@H]4[C@@]5(C)CCCNC(C)(C)[C@@H]5CC[C@]43C)[C@H]12 | 23.9% |
| Cc1cc(O)c2c(c1)C(=O)C(c1c(C)cc3c(c1O)C(=O)C=CC3=O)=CC2=O | 55% |
| CC(=O)Oc1ccccc1C(=O)Nc1cc(C(C)C)ccc1C | -28.4% (active) |
| CN(C)S(=O)(=O)c1ccc(-c2nc(C(Cl)Cl)nc3cc(-c4ccc(F)cc4)nn23)cc1 | 6.96% (active) |
| CN1CCN(c2ccc(Nc3nc(NCCCNS(=O)(=O)c4ccc(Cl)cc4)c4sccc4n3)cc2)CC1 | -43.7% (active) |
| CCCCCCCCCCCC(=O)NC(C)(C)C(=O)N1CCCC1C(=O)NC(C)(C)C(=O)NC(C)(C)C(=O)N1CCCC1C(=O)NC(C)(C)C(=O)NC(C)(C)C(=O)N1CCCC1C(=O)NC(C)C(=O)NCCC(=O)NC(C)C(=O)NC(C)(C)C(=O)NC(C)(C)C(=O)NC(C)(C)C(=O)NCCC(=O)NC(C)(C)C(=O)NC(C)(C)C(=O)NC(C)(C)C(=O)NC(C)C(=O)NCCC(=O)O (centres undefined) | -66.3% (active) |
| COc1ccc(N2C(=O)c3cc(OC)c(OC)cc3NC2SCc2ccccc2)cc1 (centres undefined) | 110% |
| CN1CCC[C@]2(C)[C@H]3CC[C@@H]4[C@@H]5[C@H]6OC[C@@]5(CCC6(C)C)CC[C@@]4(C)[C@]3(C)CC[C@H]2C1(C)C | 30.6% |
| C#CCOc1ccc(C(Nc2cc(Cl)ccc2Cl)c2nnnn2C2CCCCC2)cc1 (centres undefined) | 88.4% |
| CS(=O)(=O)Nc1cc(-c2ccc3ncc(C#N)c(NCc4ccccc4F)c3c2)cnc1Cl | 5.25% (active) |
| COc1cc(-c2nn(C(C)(C)C)cc2-c2ccnc(NCCCNS(=O)(=O)c3ccc(Cl)cc3)n2)ccc1Cl | 64.9% |
| COC(=O)C1(C)CCC[C@]2(C)[C@H]3C[C@H]4C(C(C)C)=C[C@]3(CC[C@@H]12)[C@H]1[C@@H]4[C@@H](OC(=O)c2ccco2)CC[C@@H]1OC(=O)c1ccco1 (some centres undefined) | 91.9% |
| Oc1ccc(CSc2nnc(-c3ccc(Cl)cc3)o2)c2cccnc12 | 12.6% |
| O=C(NNc1nc2cc(F)ccc2n2cccc12)c1ccncn1 | -4.33% (active) |
| COc1cc(C2CC(c3ccc(Nc4nc(NCCO)nc(Nc5ccc(Cl)cc5)n4)cc3)=Nc3c(N)nc(N)nc3N2)cc(OC)c1OC (centres undefined) | 25% |
